HT1080NT lethal = qHTS for induction of synthetic lethality in tumor cells producing 2HG: qHTS for the HT-1080-NT fibrosarcoma cell line. HT-1080-NT fibrosarcoma viability, CellTiter-Glo ATP luminescence, 48 h. Potency, µM (series often up to 46.1 µM), usual class: cytotoxic. hit rate 1.6% among 360,000. AID 686970, 2013;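 also: NT is the 2HG producing partner of a matched IDH1 knockdown line; nearly all actives have a fitted effect of over 55% in size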
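HT-1080-NT; 750 cells/well; 5% FBS RPMI; 48 h compound, 37 degrees C; CellTiter-Glo luminescence; curve fitting and curve-class assignment.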
TDP1 cell CPT = qHTS for Inhibitors of human tyrosyl-DNA phosphodiesterase 1 (TDP1): qHTS in cells in presence of CPT; chicken DT40 Tdp1-/-;hTDP1 cells + 20 nM CPT, ATP luminescence, 48 h; Potency, µM (highest dose often 46.2 µM), most hits filed as inhibitors; hit rate 12% among 420,000; also: nearly all actives have a fitted effect of over 55% in size
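Chicken DT40 Tdp1-/- cells complemented with human TDP1, 400 cells/well, exposed to compounds plus 20 nM camptothecin for at least 48 h at 37 C; viability read as ATP content by CellTiter-Glo luminescence.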
HT1080 IDH1KD tx = qHTS for induction of synthetic lethality in tumor cells producing 2HG: qHTS for the HT-1080-IDH1KD cell line | AID 686971, 2013 | hit rate 2% among 360,000 | HT-1080 IDH1 knockdown viability, ATP luminescence, 48 h | Potency, µM (highest dose often 46.1 µM), usual class: cytotoxic
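% activity derives from luminescence (CellTiter-Glo), normalised to DMSO and no-cell wells. HT-1080-IDH1KD cells, 750/well, had 48 h compound exposure at 37 °C.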
IL-1B inflam inh = qHTS for Inhibitors of Inflammasome Signaling: IL-1-beta AlphaLISA Primary Screen; activity change, % at 57.5 µM; hit rate 4.7% among 360,000; THP-1 LPS/ATP IL-1B secretion, AlphaLISA, 16 h; stronger effect = lower value; in the data active = activity change below about -50%; inconclusive = mostly about -30% to -49%
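THP-1 cells pretreated 1 hr with compounds (up to 57.5 uM final), then stimulated with LPS (250 ng/mL final) plus ATP (1.25 mM final); secreted IL-1B measured by AlphaLISA after 16 hr, decreased signal indicating inhibition.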
TDP1 cell noCPT = qHTS for Inhibitors of human tyrosyl-DNA phosphodiesterase 1 (TDP1): qHTS in cells in absence of CPT | hit rate 15% among 420,000 | DT40 Tdp1-/- hTDP1 cells, no CPT, ATP luminescence, 48 h | Potency, µM (highest dose often 46.2 µM), most hits filed as inhibitors; also: nearly all actives have a fitted effect of over 55% in size
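No-CPT arm: Tdp1-/-;hTDP1 DT40 cells (400/well) plus compounds, incubated ≥48 hr at 37 °C. Readout CellTiter-Glo luminescence.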
ALOX12 inh = Primary qHTS assay for inhibitors of human arachidonate 12S-lipoxygenase (ALOX12): Round 2; AID 1671190, 2021; Polyunsaturated fatty acid lipoxygenase ALOX12 (Homo sapiens), P18054; Potency, µM (doses to about 108 µM), most hits filed as inhibitors; hit rate 1.1% among 580,000; purified 12hLO, xylenol orange hydroperoxide absorbance
Target sequence (P18054 whole entry, looked up): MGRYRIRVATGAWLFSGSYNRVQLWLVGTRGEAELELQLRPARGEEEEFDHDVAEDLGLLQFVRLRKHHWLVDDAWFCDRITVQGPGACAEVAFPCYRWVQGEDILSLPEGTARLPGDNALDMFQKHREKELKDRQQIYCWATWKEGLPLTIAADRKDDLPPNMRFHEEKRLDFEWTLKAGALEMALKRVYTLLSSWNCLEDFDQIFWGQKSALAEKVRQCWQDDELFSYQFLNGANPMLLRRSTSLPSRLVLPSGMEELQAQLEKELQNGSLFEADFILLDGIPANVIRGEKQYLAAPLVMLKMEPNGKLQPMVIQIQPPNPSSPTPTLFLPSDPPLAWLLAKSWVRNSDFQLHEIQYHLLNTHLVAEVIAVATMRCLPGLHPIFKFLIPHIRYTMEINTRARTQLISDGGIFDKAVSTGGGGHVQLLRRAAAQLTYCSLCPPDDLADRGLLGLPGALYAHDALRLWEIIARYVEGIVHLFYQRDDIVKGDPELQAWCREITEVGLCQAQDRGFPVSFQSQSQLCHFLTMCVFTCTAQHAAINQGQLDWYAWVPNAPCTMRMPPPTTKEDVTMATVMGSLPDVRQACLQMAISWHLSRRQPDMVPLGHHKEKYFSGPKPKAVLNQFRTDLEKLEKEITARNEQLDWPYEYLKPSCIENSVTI
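Hydroperoxide product was detected by ferrous iron/xylenol orange as the 573 to 405 nm absorbance ratio. Arachidonic acid at 40 uM (final) was turned over for 30 min at room temperature by 150 nM human 12hLO, pH 7.0 Hepes buffer, after 15 min compound preincubation.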
A number is an active result; n = inactive; u = inconclusive; x = no result given; ! = a repeat was not active. This excerpt belongs to a sample that is enriched for hits. Unless noted, calls follow the shape of the dose curve; as a rule, active = well fitted curve in the direction sought with a large enough effect; inconclusive = small, poorly fitted or top-dose-only effect, or another doubt; inactive = no such curve, though single readings can be large; an effect the other way counts as inactive or inconclusive.

SMILES | HT1080NT lethal | TDP1 cell CPT | HT1080 IDH1KD tx | IL-1B inflam inh | TDP1 cell noCPT | ALOX12 inh
Cc1ccc(S(=O)(=O)N2CCOCC2)cc1C(=O)Nc1cc(Cl)ccc1N1CCOCC1 | n | 23.1µM | n | n | u | u
CNC(=O)[C@H]1O[C@@H](n2cnc3c(NCc4cccc(I)c4)nc(Cl)nc32)[C@H](O)[C@@H]1O | n | u | n | -89 | 21µM! | u
O=C1NCCCCCCN(C(=O)Nc2ccccc2F)[C@H]2C[C@H](c3nc(-c4cccnc4)no3)C[C@@H]12 | x | x | x | x | x | n
CCCc1cnc2c(c1SCc1ccc(C(F)(F)F)cc1)c(=O)n(C)c(=O)n2C | x | u | x | x | 20.6µM | n
Cc1cc(C)c(C(=O)CSc2nnnn2C)cc1C | x | x | x | x | x | n
CCN(CC)S(=O)(=O)c1ccc(N2CCOCC2)c(NC(=O)COc2ccccc2)c1 | n | u | n | n | u | n
Clc1ccccc1-c1ccc2ncnc(NCc3cccs3)c2c1 | x | x | x | x | x | n
Cc1ccc(NC(=O)C(C)Oc2ccccc2)cc1S(=O)(=O)N1CCCCCC1 (configuration not stated) | n | u | n | n | 23µM | n
COc1ccc(NC(=O)c2ccco2)cc1NC(=O)c1cc(Br)ccc1Cl | x | n | x | x | 21µM | n
COc1ccc(N2CCN(CCNC(=O)C3CCN(S(=O)(=O)c4cccs4)CC3)CC2)cc1 | n | u | n | n | u | n
CC1=C[C@@H](CC#N)[C@H](C(C)C)C[C@H]1CC(=O)NCc1ccc(F)cc1 | x | x | x | x | x | n
O=C(CSc1nc2ccccc2o1)Nc1nc(-c2ccccc2)c(-c2ccccc2)s1 | n | 18.4µM | n | n | 11.6µM | n
O=C(c1ccc(Cl)cc1)c1c[nH]c(C(=O)C(Cl)(Cl)Cl)c1 | n | 12µM | n | -112 | 12µM | u
Cc1ccc(N2CCOCC2)c2c1C(=O)c1ccccc1C2=O | n | u | u | u | 16µM | n
Cc1nn2c(c1-c1ccccc1[S+](C)(=O)[O-])N(Cc1ccc(C(=O)O)s1)CCC2 | x | x | x | x | x | 31.6µM
COc1cccc(NC(=O)CCc2c(C)c3ccc(OC)c(C)c3oc2=O)c1 | x | x | x | x | x | n
Cc1ccc(N(CC(=O)Nc2ccc(OC(F)(F)F)cc2)S(=O)(=O)c2c(C)noc2C)cc1 | x | 21µM | x | x | 18µM | n
O=C1c2ccccc2-c2nnc(-c3ccccc3)cc21 | n | 3.7µM | n | n | 5.2µM | n
COCCC1(NS(C)(=O)=O)CCN(C(=O)Nc2ccc3c(c2)OCCO3)CC1 | x | x | x | x | x | n
O=C(Nc1nccs1)c1ccc[n+]([O-])c1 | x | x | x | x | x | n
COc1ccc(N2CCN(C(=O)CSc3ccc(C)cc3)CC2)cc1 | n | n | n | n | u | n
O=C(Nc1ccccc1)Nc1cccc(NC(=O)Nc2ccccc2)c1F | n | n | n | n | n | n
CC(=O)N1CCc2cc(S(=O)(=O)NCCC(=O)N3CCN(Cc4ccccc4)CC3)ccc21 | n | u | n | n | 21µM | n
CC1(c2ccc(OC(F)F)cc2)NC(=O)N(CC(=O)Nc2ccc3c(c2)OCO3)C1=O (configuration not stated) | u | 16µM | u | n | u | n

Assay outcomes as filed in PubChem BioAssay.
